Results published in PMC4081100, “A DNA-binding-site landscape and regulatory network analysis for NAC transcription factors in Arabidopsis thaliana”.

Tests used:
Assay in all cases: universal protein binding microarray (PBM); transcription factors of Arabidopsis thaliana; high values mean tight binding
Conditions in all cases: protein: recombinant; tags: GST; chain copies: 2; dsDNA, one strand shown
GST-ANAC092(1-176) = target: T1, GST-ANAC092(1-176) (Arabidopsis thaliana, UniProt Q9FKA0 1-176)
T1 sequence: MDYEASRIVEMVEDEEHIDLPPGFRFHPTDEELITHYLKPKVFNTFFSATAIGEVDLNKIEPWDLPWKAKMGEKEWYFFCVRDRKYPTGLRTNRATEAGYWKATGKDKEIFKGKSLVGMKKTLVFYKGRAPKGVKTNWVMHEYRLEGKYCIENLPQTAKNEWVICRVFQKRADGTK
Method in brief: (§1)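 Binding is expressed as the normalised enrichment score (E-score). Proteins carrying a GST tag, whether NAC-domain, full-length or DNA-binding-domain forms, were induced in cells, and zinc acetate was added for zinc-finger proteins. After purification on glutathione–Sepharose 4B and quantification by A280 or anti-GST western blot, each was applied in duplicate at 200 to 500 nM final to custom all-10-mer Agilent 4 × 180K arrays made double-stranded by primer extension. Gapped and ungapped 8-mers were scored.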

GST-NTL6(1-168) = GST-NTL6(1-168) (Arabidopsis thaliana, UniProt Q9SCK6 1-168)
GST-NTL6(1-168), sequence (Q9SCK6 1-168): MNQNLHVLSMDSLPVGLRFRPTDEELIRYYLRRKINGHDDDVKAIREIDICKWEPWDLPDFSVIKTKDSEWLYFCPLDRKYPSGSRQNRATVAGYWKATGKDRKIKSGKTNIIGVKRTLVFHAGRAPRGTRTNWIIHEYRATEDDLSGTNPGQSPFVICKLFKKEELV
Method in brief: as §1

GST-ANAC019 NAC domain = target: T2, GST-ANAC019 NAC domain (Arabidopsis thaliana, UniProt Q9C932 14-162)
T2 sequence: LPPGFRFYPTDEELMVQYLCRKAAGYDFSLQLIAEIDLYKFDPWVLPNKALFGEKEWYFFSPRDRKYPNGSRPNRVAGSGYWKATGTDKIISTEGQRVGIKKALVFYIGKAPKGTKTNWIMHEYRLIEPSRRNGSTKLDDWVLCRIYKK
Method in brief: as §1

GST-ANAC055(1-171) = target: T3, GST-ANAC055(1-171) (Arabidopsis thaliana, UniProt Q9LDY8 1-171)
T3 sequence: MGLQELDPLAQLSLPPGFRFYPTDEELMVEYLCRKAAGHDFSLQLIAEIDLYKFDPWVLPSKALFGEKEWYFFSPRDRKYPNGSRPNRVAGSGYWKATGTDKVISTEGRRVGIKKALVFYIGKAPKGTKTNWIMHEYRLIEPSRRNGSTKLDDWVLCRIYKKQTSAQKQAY
Method in brief: as §1

GST-ATAF1 NAC domain = target: T4, GST-ATAF1 NAC domain (Arabidopsis thaliana, UniProt Q39013 7-158)
T4 sequence: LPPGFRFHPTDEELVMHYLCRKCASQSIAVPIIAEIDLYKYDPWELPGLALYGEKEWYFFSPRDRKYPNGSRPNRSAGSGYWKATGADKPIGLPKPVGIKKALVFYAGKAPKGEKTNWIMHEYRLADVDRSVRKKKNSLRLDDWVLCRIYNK
Method in brief: as §1

[1] = target: T5, GST-ANAC092(1-285) full length (Arabidopsis thaliana, UniProt Q9FKA0 1-285)
T5 sequence: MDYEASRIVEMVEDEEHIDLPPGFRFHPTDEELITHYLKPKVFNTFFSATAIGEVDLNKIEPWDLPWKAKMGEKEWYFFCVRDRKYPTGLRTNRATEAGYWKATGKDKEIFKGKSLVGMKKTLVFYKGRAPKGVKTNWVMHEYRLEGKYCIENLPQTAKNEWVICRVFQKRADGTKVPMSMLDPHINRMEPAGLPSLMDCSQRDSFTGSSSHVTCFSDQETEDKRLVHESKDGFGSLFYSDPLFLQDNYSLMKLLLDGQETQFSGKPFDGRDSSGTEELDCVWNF
Method in brief: as §1

GST-NAP(1-166) = target: T6, GST-NAP(1-166) (Arabidopsis thaliana, UniProt O49255 1-166)
T6 sequence: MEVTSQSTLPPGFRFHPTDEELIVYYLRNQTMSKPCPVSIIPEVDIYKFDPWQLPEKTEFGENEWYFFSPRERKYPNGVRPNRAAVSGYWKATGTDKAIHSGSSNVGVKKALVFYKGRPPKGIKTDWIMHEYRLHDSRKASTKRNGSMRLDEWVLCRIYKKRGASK
Method in brief: as §1

GST-NST2(1-184) = target: T7, GST-NST2(1-184) (Arabidopsis thaliana, UniProt Q9M274 1-184)
T7 sequence: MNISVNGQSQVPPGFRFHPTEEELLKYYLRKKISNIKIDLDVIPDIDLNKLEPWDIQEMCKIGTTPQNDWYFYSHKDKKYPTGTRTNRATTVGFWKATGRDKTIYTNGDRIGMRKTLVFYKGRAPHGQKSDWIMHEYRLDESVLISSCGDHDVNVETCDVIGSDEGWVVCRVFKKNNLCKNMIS
Method in brief: as §1

GST-SND1(1-203) = target: T8, GST-SND1(1-203) (Arabidopsis thaliana, UniProt Q9LPI7 1-203)
T8 sequence: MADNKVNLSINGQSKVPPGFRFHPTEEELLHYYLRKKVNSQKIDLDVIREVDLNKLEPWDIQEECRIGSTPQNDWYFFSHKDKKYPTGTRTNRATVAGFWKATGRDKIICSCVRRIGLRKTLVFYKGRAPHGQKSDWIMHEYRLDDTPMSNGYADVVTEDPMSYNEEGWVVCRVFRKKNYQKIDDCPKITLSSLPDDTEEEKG
Method in brief: as §1

GST-VND3 NAC domain = target: T9, GST-VND3 NAC domain (Arabidopsis thaliana, UniProt Q9FH59 12-162)
T9 sequence: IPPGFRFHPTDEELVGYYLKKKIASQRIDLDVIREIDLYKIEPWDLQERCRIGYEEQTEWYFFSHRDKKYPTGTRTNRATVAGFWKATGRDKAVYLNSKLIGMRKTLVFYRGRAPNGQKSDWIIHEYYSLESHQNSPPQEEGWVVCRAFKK
Method in brief: as §1

GST-VND7 NAC domain = target: T10, GST-VND7 NAC domain (Arabidopsis thaliana, UniProt Q9C8W9 9-158)
T10 sequence: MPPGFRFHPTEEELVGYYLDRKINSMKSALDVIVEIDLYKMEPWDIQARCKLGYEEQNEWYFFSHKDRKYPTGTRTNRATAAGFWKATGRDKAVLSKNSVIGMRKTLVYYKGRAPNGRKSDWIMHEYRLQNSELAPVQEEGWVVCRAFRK
Method in brief: as §1

GST-NTL8 NAC domain = target: T11, GST-NTL8 NAC domain (Arabidopsis thaliana, UniProt Q9XIN7 14-156)
T11 sequence: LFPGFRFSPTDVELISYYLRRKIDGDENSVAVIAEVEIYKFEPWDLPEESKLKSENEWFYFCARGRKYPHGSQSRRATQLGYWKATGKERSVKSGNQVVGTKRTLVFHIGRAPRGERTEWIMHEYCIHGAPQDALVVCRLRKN
Method in brief: as §1

| Sequence | binding signal (GST-ANAC092(1-176)) [E-score] | binding signal (GST-NTL6(1-168)) [E-score] | binding signal (GST-ANAC019 NAC domain) [E-score] | binding signal (GST-ANAC055(1-171)) [E-score] | binding signal (GST-ATAF1 NAC domain) [E-score] | binding signal [1] [E-score] | binding signal (GST-NAP(1-166)) [E-score] | binding signal (GST-NST2(1-184)) [E-score] | binding signal (GST-SND1(1-203)) [E-score] | binding signal (GST-VND3 NAC domain) [E-score] | binding signal (GST-VND7 NAC domain) [E-score] | binding signal (GST-NTL8 NAC domain) [E-score] |
| --- | --- | --- | --- | --- | --- | --- | --- | --- | --- | --- | --- | --- |
| CACGTAAA | 0.425 | 0.0987 | 0.43 | 0.414 | 0.332 | 0.431 | 0.35 | 0.293 | 0.289 | 0.414 | 0.346 | – |
| ACACGATA | 0.38 | 0.127 | 0.324 | 0.261 | 0.267 | 0.417 | 0.183 | 0.27 | 0.266 | 0.273 | 0.248 | – |
| AATGCCGT | 0.335 | 0.0523 | 0.428 | 0.391 | 0.342 | 0.365 | 0.366 | 0.114 | 0.0974 | 0.407 | 0.4 | – |
| AAGCGTAA | 0.214 | 0.0576 | 0.168 | 0.0793 | 0.175 | 0.3 | 0.119 | 0.212 | 0.426 | 0.13 | 0.115 | – |
| TTACGAAA | 0.396 | 0.121 | 0.248 | 0.221 | 0.278 | 0.409 | 0.087 | 0.227 | 0.434 | 0.26 | 0.233 | 0.067 |
| ATTCCGTA | 0.209 | 0.17 | 0.456 | 0.385 | 0.308 | 0.342 | 0.381 | 0.194 | 0.239 | 0.434 | 0.374 | 0.0978 |
| ACGTCACT | 0.383 | 0.0658 | 0.365 | 0.342 | 0.354 | 0.406 | 0.354 | 0.234 | 0.314 | 0.355 | 0.328 | – |
| ACGTAATC | 0.464 | 0.0901 | 0.453 | 0.411 | 0.38 | 0.462 | 0.443 | 0.356 | 0.424 | 0.427 | 0.44 | – |
| ACGTATCT | 0.189 | 0.0824 | 0.425 | 0.38 | 0.334 | 0.306 | 0.393 | 0.189 | 0.14 | 0.393 | 0.313 | – |
| ATACGAAA | 0.393 | 0.184 | 0.166 | 0.202 | 0.259 | 0.421 | 0.251 | 0.271 | 0.239 | 0.296 | 0.205 | – |
| CACGTAAG | 0.449 | 0.068 | 0.463 | 0.441 | 0.349 | 0.446 | 0.419 | 0.201 | 0.0778 | 0.447 | 0.447 | 0.17 |
| GTTACTTA | 0.306 | 0.461 | 0.0988 | 0.117 | 0.256 | 0.374 | 0.113 | 0.25 | 0.41 | 0.263 | 0.248 | 0.286 |
| ACGGAAGC | 0.299 | 0.0877 | 0.436 | 0.374 | 0.289 | 0.298 | 0.236 | 0.257 | 0.209 | 0.385 | 0.266 | – |
| CTAAGTAA | 0.2 | 0.49 | 0.0529 | 0.0945 | 0.107 | 0.3 | 0.188 | 0.225 | 0.394 | 0.238 | 0.209 | 0.216 |
